{
  "source": "PubChem BioAssay AID662",
  "about": "(National Center for Advancing Translational Sciences (NCATS), 2007)",
  "note": "Hit rate of the full screen: of about 71,000 compounds, about 1,800 (2.5%) were called active. Not shown: some 26% with an inconclusive outcome. The call rests on the fitted dose curve; in most records, active means well fitted activation curve with a large enough effect in the signal ratio, with a control signal flat (not every such curve was filed as active); inconclusive means small, poorly fitted or top-dose-only effect, or effect the other way, or a change in a side signal; inactive means flat fitted curve, though single readings scatter; the % refers to the signal ratio. This excerpt belongs to a sample that is enriched for actives. Potency means the concentration at half of the fitted maximal effect.",
  "data": [
    {"assay": "Cell signaling CRE-BLA (Fsk stim); on activity change, negative = inhibition: % of control where 0% means no effect", "settings": "CHO CRE-bla reporter (cAMP response element driving beta-lactamase), forskolin EC10, beta-lactamase ratio; series mostly up to 38.2 µM; activity change, negative = inhibition: at the top concentration", "summary_of_the_method": "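The 460nm/530nm emission ratio after CCF4 loading defined %Activity, from which AC50 values were obtained. CRE-bla CHO cells received compound dilution series together with an EC10 level of NKH 477 for 3 hours at 37 degrees Celsius.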", "values": [
      {"smiles": "COc1ccccc1-c1nnc(SCC(=O)Nc2cc(C)on2)o1", "activity change, negative = inhibition": "-0.278% (inactive)"},
      {"smiles": "O=C1c2ccccc2-c2ncnc3c(N4CCOCC4)cc(N4CCOCC4)c1c23", "Potency": "2.51 µM (active)"},
      {"smiles": "O=c1c2ccccc2nc(CSc2nnnn2-c2ccccc2)n1-c1ccccc1", "activity change, negative = inhibition": "-0.982% (inactive)"},
      {"smiles": "CCc1cccc(C)c1NC(=O)CSc1nnc(-c2ccco2)n1N", "activity change, negative = inhibition": "-6.03% (inactive)"},
      {"smiles": "CCOC(=O)c1cnc(-n2nc(C)cc2C)nc1-n1nc(C)cc1C", "activity change, negative = inhibition": "28.9% (inactive)"},
      {"smiles": "CCn1cc(C(=O)NCC2COc3ccccc3O2)c2cc(OC)c(OC)cc2c1=O", "note": "(centres undefined)", "Potency": "1.58 µM (active)"},
      {"smiles": "COc1ccc(S(=O)(=O)N2CCC(C(=O)N3CCOCC3)CC2)cc1OC", "activity change, negative = inhibition": "0.418% (inactive)"},
      {"smiles": "CC(=O)N1CCC(C(=O)Nc2nc(-c3ccccc3)ns2)CC1", "Potency": "10 µM (active)"},
      {"smiles": "COc1ccc(NC(=O)CSc2nnc(-c3cccs3)n2Cc2ccco2)cc1OC", "activity change, negative = inhibition": "5.96% (inactive)"},
      {"smiles": "COC(=O)C1C(=O)CC(C)(O)C(C(=O)OC)C1c1ccc2c(c1)OCO2", "note": "(centres undefined)", "activity change, negative = inhibition": "-1.98% (inactive)"},
      {"smiles": "CCc1nc(N2CCN(c3nc(C)cc(C)n3)CC2)c2oc3ccccc3c2n1", "activity change, negative = inhibition": "-1.26% (inactive)"},
      {"smiles": "Cn1c(=O)c2c(nc(SCC(=O)Nc3ccccc3N3CCCCC3)n2C)n(C)c1=O", "activity change, negative = inhibition": "12.6% (inactive)"},
      {"smiles": "CCCC(NC(=O)c1ccccc1)c1nc2ccccc2n1Cc1ccc(C(=O)OC)o1", "note": "(centres undefined)", "activity change, negative = inhibition": "10.7% (inactive)"},
      {"smiles": "CN1CCN(c2cc(=O)n(-c3ccc(Cl)cc3)c(=O)[nH]2)CC1", "activity change, negative = inhibition": "-6.94% (inactive)"},
      {"smiles": "CCOc1ccc2nc(N3CCCN(C(=O)Nc4ccccc4C)CC3)c(C#N)cc2c1", "activity change, negative = inhibition": "4.72% (inactive)"},
      {"smiles": "COc1cc(Cl)c(C)cc1NC(=O)CSc1nnc(-c2cccnc2)n1Cc1ccco1", "activity change, negative = inhibition": "-6.01% (inactive)"},
      {"smiles": "CCC[C@@H]1C[C@@]1(CCC)[C@@H](NC(=O)c1ccccc1)c1ccc(C(=O)OC)cc1", "activity change, negative = inhibition": "5.13% (inactive)"},
      {"smiles": "CC(C)CCNc1nc(N2CCCC2)c2c(c1C#N)CCN(C)C2", "activity change, negative = inhibition": "-7.41% (inactive)"},
      {"smiles": "c1cnn(-c2cc(N3CCOCC3)ncn2)c1", "activity change, negative = inhibition": "17.7% (inactive)"},
      {"smiles": "Cc1ccccc1NC(=O)CNc1ccccc1N1CCCCC1", "activity change, negative = inhibition": "-7.03% (inactive)"},
      {"smiles": "COC(=O)c1ccc(OC(=O)c2nn(C)cc2Cl)c(OC)c1", "activity change, negative = inhibition": "-4.06% (inactive)"},
      {"smiles": "COCCOC(=O)C1=C(C)NC(=O)CC1c1cc2c(cc1Br)OCO2", "note": "(centres undefined)", "activity change, negative = inhibition": "4.43% (inactive)"},
      {"smiles": "CCOC(=O)c1cc2n(c1C)-c1ccccc1C2=O", "Potency": "15.8 µM (active)"},
      {"smiles": "Cc1cc(C)nc(-n2nc(C)cc2NC(=O)c2ccc(Br)o2)n1", "Potency": "1.26 µM (active)"},
      {"smiles": "O=C(O)CCSc1nnc(-c2ccccc2)n1-c1ccccc1", "activity change, negative = inhibition": "13.7% [at 7.6 µM] (inactive)"},
      {"smiles": "O=C(C1CCN(CC2CCCCC2)CC1)N1CCCC1", "activity change, negative = inhibition": "-0.979% (inactive)"},
      {"smiles": "CCSC1(SCC)N=C(N)C2(C#N)C(c3ccccc3)NC(C)=CC12C#N", "note": "(centres undefined)", "activity change, negative = inhibition": "-14.9% (inactive)"},
      {"smiles": "CC(=O)NC(C)c1nc2ccccc2n1Cc1ccccc1F", "note": "(centres undefined)", "activity change, negative = inhibition": "-9.33% (inactive)"},
      {"smiles": "COCCn1c(C)cc(C(=O)CSc2ncnc3sc4c(c23)CCC4)c1C", "activity change, negative = inhibition": "8.37% (inactive)"},
      {"smiles": "COCC(C)N=CC1=C(O)CC(C)(C)CC1=O", "note": "(centres undefined)", "activity change, negative = inhibition": "4.27% (inactive)"},
      {"smiles": "COC(=O)[C@@]1(Cc2ccc(F)cc2)[C@H]2c3cc(C(=O)N4CCCC4)n(Cc4ccc(OC(F)(F)F)cc4)c3C[C@H]2CN1C(=O)c1ccccc1", "activity change, negative = inhibition": "-8.28% (inactive)"},
      {"smiles": "CSc1nnc(CNC(=O)c2ccccc2)n1-c1ccc(F)cc1", "activity change, negative = inhibition": "-5.77% (inactive)"},
      {"smiles": "CCOC(=O)C1CCN(C(=O)Nc2ccc(Cl)cc2)CC1", "activity change, negative = inhibition": "-3.28% (inactive)"},
      {"smiles": "O=C(Nc1ccccc1N1CCN(c2ccccc2)CC1)c1cccc(F)c1", "activity change, negative = inhibition": "17.9% (inactive)"},
      {"smiles": "O=C(CN1CCN(C2CCCCC2)CC1)Nc1ccccc1N1CCCCC1", "activity change, negative = inhibition": "-15.5% (inactive)"},
      {"smiles": "c1ccc(-c2oc3ncnc(N4CCOCC4)c3c2-c2ccccc2)cc1", "activity change, negative = inhibition": "6.93% (inactive)"},
      {"smiles": "COc1cc(-c2nc(-c3ccncc3)no2)cc(OC)c1OC", "activity change, negative = inhibition": "28% (inactive)"},
      {"smiles": "O=C(NCc1ccc(Cl)c(Cl)c1)c1cccnc1", "activity change, negative = inhibition": "-25.4% [at 7.6 µM] (inactive)"},
      {"smiles": "Cn1cc(S(=O)(=O)N2CCC(Cc3ccccc3)CC2)c(=O)n(C)c1=O", "activity change, negative = inhibition": "-3.51% (inactive)"},
      {"smiles": "COc1ccc(OC)c(NC(=O)CSc2nc(N)c(-c3ccccc3)c(=O)[nH]2)c1", "Potency": "12.6 µM (active)"},
      {"smiles": "COc1ccc(-c2nc(-c3ccccc3)no2)c(OC)c1", "activity change, negative = inhibition": "-11.5% (inactive)"},
      {"smiles": "O=C(NCc1ccccc1)[C@H]1C[C@@H]1[C@H](NP(=O)(c1ccccc1)c1ccccc1)c1ccccc1", "activity change, negative = inhibition": "-24.2% (inactive)"},
      {"smiles": "Cc1cc(N=CC2=C(O)CCCC2=O)no1", "activity change, negative = inhibition": "-1.94% (inactive)"},
      {"smiles": "Cc1cc(N(C)C)cc(C)[n+]1[O-]", "activity change, negative = inhibition": "2.28% (inactive)"},
      {"smiles": "COc1ccc(CNc2ncncc2-c2ccccc2C)c(OC)c1", "activity change, negative = inhibition": "4.23% (inactive)"},
      {"smiles": "CC1CCc2sc3nc(N4CCN(CCO)CC4)n4ncnc4c3c2C1", "note": "(centres undefined)", "Potency": "5.01 µM (active)"},
      {"smiles": "CCOC(=O)c1cnc(-n2nc(C)cc2C)nc1Nc1cccc(C(C)=O)c1", "activity change, negative = inhibition": "3.18% (inactive)"},
      {"smiles": "CCOC(=O)c1sc(=S)n(-c2cccc(OC)c2)c1N", "activity change, negative = inhibition": "-1.32% (inactive)"},
      {"smiles": "CCSc1nc(C)nc2c1oc1ccccc12", "Potency": "12.6 µM (active)"},
      {"smiles": "Cc1nc(SCC(=O)Nc2cc(C)on2)c2c3c(sc2n1)CCCC3", "Potency": "2.51 µM (active)"},
      {"smiles": "CCOC(=O)C1CCc2nc3ccccc3c(=O)n21", "note": "(centres undefined)", "activity change, negative = inhibition": "1.43% (inactive)"},
      {"smiles": "COc1ccc(C(=O)n2nc(-c3ccc(C)cc3)nc2N)cc1OC", "activity change, negative = inhibition": "15.7% (inactive)"},
      {"smiles": "O=C(O)CC(C(=O)O)C(CC(=O)O)C(=O)O", "note": "(centres undefined)", "activity change, negative = inhibition": "-8.47% (inactive)"},
      {"smiles": "CC1COC2C(O1)N(S(C)(=O)=O)CCN2S(C)(=O)=O", "note": "(centres undefined)", "activity change, negative = inhibition": "-1.89% (inactive)"},
      {"smiles": "COc1ccc(OC)c2[nH]c(=O)c(CCNC(=O)C(C)(C)C)cc12", "activity change, negative = inhibition": "11.6% (inactive)"},
      {"smiles": "CCCCNc1nc(C)nc2c1nc(-c1ccccc1)n2CCCCN(CC)CC", "activity change, negative = inhibition": "6.32% (inactive)"},
      {"smiles": "CC(Sc1nc2ccccc2c(=O)n1Cc1ccco1)C(=O)c1ccccc1", "note": "(centres undefined)", "activity change, negative = inhibition": "4.85% (inactive)"},
      {"smiles": "COc1ccc(CNc2ncncc2-c2ccccc2OC)c(OC)c1", "activity change, negative = inhibition": "11.5% (inactive)"},
      {"smiles": "CCc1c(O)nc(SCC(=O)N2CCCCC2)n(-c2ccccc2C)c1=O", "activity change, negative = inhibition": "3.32% (inactive)"},
      {"smiles": "COc1ccc(C(=O)n2nc(-c3ccc(Cl)cc3)nc2N)cc1OC", "Potency": "2 µM (active)"},
      {"smiles": "O=C(OCCO)c1cc(Cl)c(C(=O)OCCO)cc1Cl", "activity change, negative = inhibition": "1.61% (inactive)"},
      {"smiles": "Cc1ccc(CCn2c3c(c4ccccc42)CN(C)CC3)cn1", "activity change, negative = inhibition": "-5.13% (inactive)"},
      {"smiles": "COc1ccc(N2CCN(C(=O)CSc3nc4cc(OC)c(OC)cc4cc3C#N)CC2)cc1", "Potency": "10 µM (active)"},
      {"smiles": "CCc1nc(Nc2ccc3nccnc3c2)c2oc3ccccc3c2n1", "Potency": "0.794 µM (active)"},
      {"smiles": "CC/C(=N\\O)C(C)(C)/[N+]([O-])=C/c1ccc(Br)cc1", "activity change, negative = inhibition": "-3.39% (inactive)"},
      {"smiles": "COc1ccc(-c2nn3c(-c4ccccc4)nnc3s2)cc1OC", "Potency": "3.16 µM (active)"},
      {"smiles": "CCOC(=O)c1cnc2sccn2c1=O", "activity change, negative = inhibition": "-5.25% (inactive)"},
      {"smiles": "CCCn1c(-c2ccc(F)cc2)nc2c(NC3CCN(Cc4ccccc4)C3)nc(C)nc21", "note": "(centres undefined)", "activity change, negative = inhibition": "10.1% (inactive)"},
      {"smiles": "Cc1cccc(C(=O)O)c1[N+](=O)[O-]", "activity change, negative = inhibition": "-4.85% (inactive)"}
    ]}
  ]
}
